Experimental data published in PubChem BioAssay (Tox21).
Results filed as inconclusive are left out. Calls of active or inactive are those of the source. Unless noted, the call rests on the fitted dose curve.

System: not listed separately
Experiment: qHTS assay to identify small molecule agonists of the estrogen receptor alpha (ER-alpha) signaling pathway in the presence of an antagonist - cell viability counter screen (AID 1259386; active means well fitted cell-killing curve with a large enough effect in the repeat runs;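 further: cells exposed to compounds for 22 h at 37 °C before the viability read; nearly all actives have a fitted effect of over 30% in size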)
Details: VM7Luc4E2 viability, CellTiter-Fluor fluorescence, 22 h; series mostly up to 92.4 µM; activity change, negative = cytotoxicity: at the top concentration
Method in brief: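 Read-out: CellTiter-Fluor fluorescence after 1hr reagent incubation, measured in the same wells as the luciferase readout. VM7Luc4E2 cells were exposed to 15 compound concentrations with 10.0nM ICI-182,780 for 22hr at 37C.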
On the % scale 0 is the no-effect control and ±100 the full control effect.

SMILES | activity change, negative = cytotoxicity
NCCCN1CCOCC1 | 0.991% (inactive)
CCCCCCCCCCCCCCCCOS(=O)(=O)O | 0.355% [at 42.5 µM] (inactive)
NCc1ccccc1Sc1ccccc1CO | -4.85% [at 42.5 µM] (inactive)

Biological target: Progesterone receptor (Homo sapiens) (UniProt P06401)
Sequence (P06401 whole entry, looked up): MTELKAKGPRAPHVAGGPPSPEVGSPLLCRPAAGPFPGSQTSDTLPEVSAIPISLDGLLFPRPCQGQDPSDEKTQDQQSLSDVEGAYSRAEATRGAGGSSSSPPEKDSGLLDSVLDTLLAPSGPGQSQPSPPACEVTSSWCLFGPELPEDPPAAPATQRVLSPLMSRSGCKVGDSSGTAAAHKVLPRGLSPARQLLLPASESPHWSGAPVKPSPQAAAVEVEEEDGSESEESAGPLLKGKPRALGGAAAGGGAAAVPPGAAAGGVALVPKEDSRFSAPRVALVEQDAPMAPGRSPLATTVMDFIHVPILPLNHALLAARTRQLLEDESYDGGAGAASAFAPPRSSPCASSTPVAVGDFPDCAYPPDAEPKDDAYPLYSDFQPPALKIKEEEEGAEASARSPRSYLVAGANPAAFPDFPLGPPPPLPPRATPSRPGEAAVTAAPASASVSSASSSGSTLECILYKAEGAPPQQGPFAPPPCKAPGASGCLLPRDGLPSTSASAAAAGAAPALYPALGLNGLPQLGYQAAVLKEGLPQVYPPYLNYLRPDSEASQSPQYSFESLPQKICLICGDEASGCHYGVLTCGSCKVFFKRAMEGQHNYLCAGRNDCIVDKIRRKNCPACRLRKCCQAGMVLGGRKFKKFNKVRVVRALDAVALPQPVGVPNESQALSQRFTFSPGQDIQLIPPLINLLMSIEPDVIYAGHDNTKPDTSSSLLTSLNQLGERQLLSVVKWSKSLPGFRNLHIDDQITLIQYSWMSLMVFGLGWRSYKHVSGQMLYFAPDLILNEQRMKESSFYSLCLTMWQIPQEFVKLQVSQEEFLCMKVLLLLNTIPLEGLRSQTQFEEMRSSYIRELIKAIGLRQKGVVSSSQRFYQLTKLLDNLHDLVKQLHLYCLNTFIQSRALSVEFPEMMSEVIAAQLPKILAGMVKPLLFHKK
Experiment: qHTS assay to identify small molecule agonists of the progesterone receptor (PR) signaling pathway (AID 1346784); further: nearly all actives have a fitted effect of over 30% in size
Details: PR-UAS-bla HEK293T, beta-lactamase FRET ratio, 16 h; series mostly up to 92.4 µM; activation: at the top concentration
Method in brief: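 PR-UAS-bla HEK 293T cells carrying a UAS-driven beta-lactamase reporter were seeded in medium with 2% charcoal-stripped FBS, preincubated 6 hr at 37C, then exposed to compounds in DMSO for 16 hr; agonism was read by LiveBLAzer B/G FRET fluorescence.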

SMILES | activation
COc1ccnc(CS(=O)c2nc3ccc(OC(F)F)cc3[nH]2)c1OC (centres undefined) | 2.48% [at 42.5 µM] (inactive)
O=C(O)c1ccc(S(=O)(=O)O)cc1C(=O)O | -2.16% (inactive)
COS(=O)(=O)C(F)(F)F | 0.884% (inactive)
OCCNCc1ccccc1 | -3.36% (inactive)
CCOCC(O)COc1ccc(NC(=O)CC[S+](C)C)cc1 (centres undefined) | 2.94% [at 42.5 µM] (inactive)
CC(=O)c1cccc([N+](=O)[O-])c1 | 0.804% (inactive)
CCCCC1=NC2(CCCC2)C(=O)N1Cc1ccc(-c2ccccc2-c2nn[nH]n2)cc1 | -3.77% [at 42.5 µM] (inactive)
CCCCCCCN | -0.0675% (inactive)
CC(CC=O)c1ccccc1 (centres undefined) | 6.94% (inactive)
CCOC(=O)C(=O)CCc1ccccc1 | -0.241% [at 42.5 µM] (inactive)
C[N+](C)(C)CCOC(=O)CCC(=O)OCC[N+](C)(C)C | 0.785% [at 42.5 µM] (inactive)
CCCCCCCCO[C@@H]1O[C@H](CO)[C@@H](O)[C@H](O)[C@H]1O | 0.0267% (inactive)
c1cc(CCCc2ccncc2)ccn1 | 2.63% (inactive)
CCOC(=O)Cc1cccc2ccccc12 | 1.19% (inactive)
CCO[C@H](Cc1ccc(OCCc2ccc(OS(C)(=O)=O)cc2)cc1)C(=O)O | 0.0221% [at 42.5 µM] (inactive)
Cc1cc(C(=O)O)ccc1[N+](=O)[O-] | 0.499% (inactive)
CCN(CC)CCNC(=O)c1cc(Br)c(N)cc1OC | -3.13% [at 42.5 µM] (inactive)

SMILES | activation
OC[C@H]1O[C@@H](OCCc2ccc(O)cc2)[C@H](O)[C@@H](O)[C@@H]1O | 1.35% [at 42.5 µM] (inactive)
C=C1[C@H]2CC[C@@H]3[C@H]2C(C)(C)CCC[C@]13C | -1.57% (inactive)
CCOC(=O)c1cccnc1 | -2.02% [at 42.5 µM] (inactive)
NCC(=O)O | -0.192% [at 19 µM] (inactive)
CN1Cc2cc(C(=O)N3CCC(C4CCNCC4)CC3)ccc2NC(CC(=O)O)C1=O (centres undefined) | 0.569% [at 42.5 µM] (inactive)
CCN(CC)CCOC(=O)C(c1ccccc1)C1CCCCC1 (centres undefined) | -2.37% [at 42.5 µM] (inactive)
O=C1C(O)=C(O)C(=O)C(O)=C1O | -2.65% [at 42.5 µM] (inactive)
Cc1[nH]c(C)c(Cl)c(=O)c1Cl | 2.04% [at 19 µM] (inactive)
O=C(O)CNCC(=O)O | 1.22% [at 8.39 µM] (inactive)
O=C(CS)Nc1ccccc1 | -0.821% [at 42.5 µM] (inactive)
NCC(=O)CCC(=O)O | 0.102% [at 42.5 µM] (inactive)
Cc1ncc(CO)c(C=O)c1O | -2.39% [at 42.5 µM] (inactive)
O=C1CCCCCCCCCCCC(=O)OCCO1 | -0.502% (inactive)
CCOc1ccc(O)cc1 | -10.9% (inactive)
NCCCN1CCOCC1 | -1.66% (inactive)
CCCCCCCCCCCCCCCCOS(=O)(=O)O | 1.13% [at 42.5 µM] (inactive)
NCc1ccccc1Sc1ccccc1CO | 0.291% [at 42.5 µM] (inactive)

Biological target: Progesterone receptor (Homo sapiens) (UniProt P06401)
Experiment: qHTS assay to identify small molecule antagonists of the progesterone receptor (PR) signaling pathway (AID 1346795; active means well fitted inhibition curve with a large enough effect in the signal ratio in the repeat runs, not every such curve was filed as active; the % refers to the signal ratio)
Details: PR-UAS-bla HEK293T, beta-lactamase FRET ratio, 16 h; series mostly up to 92.4 µM; activity change, negative = inhibition: at the top concentration
Method in brief: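 PR-UAS-bla HEK293T cells carrying a UAS-driven beta-lactamase reporter were plated in medium with 2% charcoal-stripped FBS and rested 6 hr at 37C. Compounds were added with 1 nM R5020 (final) for 16 hr, then FRET substrate loaded 2 hr at room temperature.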

SMILES | activity change, negative = inhibition
COc1ccnc(CS(=O)c2nc3ccc(OC(F)F)cc3[nH]2)c1OC (centres undefined) | -8.43% [at 42.5 µM] (inactive)
O=C(O)c1ccc(S(=O)(=O)O)cc1C(=O)O | 6.82% (inactive)
OCCNCc1ccccc1 | -4.28% (inactive)
CCOCC(O)COc1ccc(NC(=O)CC[S+](C)C)cc1 (centres undefined) | 0.84% [at 42.5 µM] (inactive)
CC(=O)c1cccc([N+](=O)[O-])c1 | 1.96% (inactive)
CCCCC1=NC2(CCCC2)C(=O)N1Cc1ccc(-c2ccccc2-c2nn[nH]n2)cc1 | -4.7% [at 42.5 µM] (inactive)
CCOC(=O)C(=O)CCc1ccccc1 | 3.04% [at 42.5 µM] (inactive)
